# Measured values as given in PubChem BioAssay (Tox21).
# Records with an inconclusive call do not appear. Entries that show only a call come without a potency. Active and inactive are the calls of the source. Calls follow the shape of the full dose curve.
# Biological target: Beta-2 adrenergic receptor (Homo sapiens) (UniProt P07550)
# Assay: Adrenergic beta2 receptor (ADRB2) small molecule agonists, cell-based qHTS assay (AID 1963593)
# Conditions: CHO-ADRB2 cells, cAMP HTRF, 30 min; series mostly up to 92.4 µM
# Description: National Center for Advancing Translational Sciences [NCATS]
# Division of Preclinical Innovation [DPI]
# U.S. Environmental Protection Agency [EPA]
# National Institutes of Environmental Health Sciences [NIEHS]
# National Toxicology Program [NTP]
# U.S. Food and Drug Administration [FDA]
# Beta adrenergic receptors (Beta-ARs) belong to the G-protein coupled receptor (GPCR) superfamily, includes three subtypes - beta1, beta2, and beta3. Beta1-AR is the predominant receptor subtype expressed in the heart, and beta2-AR is expressed in the kidney, lung, blood vessel and in the heart, and beta3 is found in the adipocytes. Beta1 and 2 ARs couple to Gs protein and elevate cyclic adenosine mono phosphate (cAMP), which activates protein kinase A and leads to the downstream signaling responsible for the physiological actions. Beta-AR agonists or antagonists are the most prescribed therapeutic agents for heart failure and asthma, and these were one of the first target receptors for the rational drug design. Tox21 10K compound library was screened using the cAMP-Gs dynamic assay (Cisbio Bioassays, Shelton, CT) to identify agonists/antagonists of the Gs-coupled human adrenergic, beta2 receptor (ADRB2) in the CHO-ADRB2 cell line (Codex BioSolutions, Inc. Gaithersburg, MD), which stably over-expresses ADRB2. The principle of cAMP-Gs dynamic assay is based on HTRF technology, which facilitates the fluorescence resonance energy transfer (FRET) between donor Europium cryptate and acceptor d2-labeled cAMP. The cAMP generated within cells competes with the red acceptor, d2-labled cAMP, for binding to the monoclonal anti-cAMP-cryptate (Europium donor). An increase in intracellular cAMP leads to the disruption of FRET signal, and the signal is inversely proportional to the cAMP concentration. Isoproterenol HCl (Sigma-Aldrich, St. Louis, MO) was used as a positive control in the screening.
# Tox21 Assay Protocol Summary:
# CHO-ADRB2 cells were dispensed at 1,000/well in 4uL assay medium into white/solid 1536-well plates (Greiner Bio-One North America Inc., Monroe, NC) using a Multidrop Combi dispenser (ThermoFisher Scientific, Waltham, MA). The assay plates were incubated at 37C and 5% CO2 for an overnight (18-20hr). Then positive control and test compounds dissolved in DMSO were transferred to the assay plates at 23nL using a Pintool station (Wako, San Diego, CA). Following the compound and positive control transfer, 1uL stimulation mix containing 100uM IBMX and 25uM Ro-20-1724 was added to each well of the assay plates using BioRAPTR Flying Reagent Dispenser (FRD, Beckman Coulter, Brea, CA). The assay plates were incubated at room temperature for 0.5hr. Then 2.5ul each d2-labled cAMP and anti-cAMP-cryptate solutions were added separately to each well of the assay plates using an FRD and the assay plates were incubated at room temperature for 1hr.
# Beta-2 adrenergic receptor (Homo sapiens), sequence (P07550 whole entry, looked up): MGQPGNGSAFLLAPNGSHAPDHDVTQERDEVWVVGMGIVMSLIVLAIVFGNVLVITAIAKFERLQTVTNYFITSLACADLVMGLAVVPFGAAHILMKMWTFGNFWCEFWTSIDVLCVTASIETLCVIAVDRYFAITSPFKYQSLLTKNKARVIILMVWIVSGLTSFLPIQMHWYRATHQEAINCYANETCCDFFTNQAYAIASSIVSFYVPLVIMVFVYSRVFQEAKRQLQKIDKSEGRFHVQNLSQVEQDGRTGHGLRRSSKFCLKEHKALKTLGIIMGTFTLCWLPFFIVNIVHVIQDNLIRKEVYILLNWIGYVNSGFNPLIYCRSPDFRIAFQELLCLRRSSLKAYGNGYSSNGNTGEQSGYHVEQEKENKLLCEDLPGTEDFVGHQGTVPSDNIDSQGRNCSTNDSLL
row,SMILES,Potency
1,CC(C)C1(C)N=C(c2ncccc2C(=O)O)NC1=O (stereo not given),inactive
2,CCCCCCCCCCCCCCCCCC(=O)O,inactive
3,CC(C)(C)c1ccccc1O,inactive
4,CC(=O)C(C)(C)C,inactive
5,OCCCl,inactive
6,Cl[C@H]1OCCO[C@@H]1Cl,inactive
7,CCC[N+]1(C)CCCCC1,inactive
8,CCCCCCCCCCCCCl,inactive
9,CC(C)Oc1cc(-n2nc(C(C)(C)C)oc2=O)c(Cl)cc1Cl,inactive
10,CC(O)CN1CCN(CC(=O)[O-])CCN(CC(=O)[O-])CCN(CC(=O)[O-])CC1.[Gd+3] (stereo not given),inactive
11,CN(C)c1ccccc1,inactive
12,C=C(C)C(=O)OCC1CO1 (stereo not given),inactive
13,Oc1ccc(Cl)cc1,inactive
14,CC(C)C#N,inactive
15,CCC(=O)O[C@H]1CC[C@H]2[C@@H]3CCC4=CC(=O)CC[C@]4(C)[C@H]3CC[C@]12C,inactive
16,C/C(=N\NC(=O)Nc1cc(F)cc(F)c1)c1ncccc1C(=O)O,inactive
17,N#CCBr,inactive
18,COC(=O)NS(=O)(=O)c1ccc(N)cc1,inactive
19,CNC(=O)Oc1cccc2c1OC(C)(C)O2,inactive
20,O=C(O)c1nn(Cc2ccc(Cl)cc2Cl)c2ccccc12,inactive

row,SMILES,Potency
1,O=NN1CCOCC1,inactive
2,OCCCCO,inactive
3,COC(=O)c1c(C(F)F)nc(C(F)(F)F)c(C2=NCCS2)c1CC(C)C,inactive
4,CCOP(=S)(OCC)Oc1ccc([N+](=O)[O-])cc1,inactive
5,BrC(Br)Br,inactive
6,FC(F)(F)c1ccc(Cl)cc1,inactive
7,CC1CC(=O)O1 (stereo not given),inactive
8,CCCCn1cc[n+](C)c1C,inactive
9,CCN(CCO)CCO,inactive
10,CNC(=O)Oc1cccc2c1OC(C)(C)C2,inactive
11,O=C(Cl)c1ccccc1,inactive
12,c1ccc(N2CCNCC2)cc1,inactive
13,Nc1ccccc1C(=O)O,inactive
14,ClCCOCCCl,inactive
15,O=C(O)c1cc(Oc2ccc(C(F)(F)F)cc2Cl)ccc1[N+](=O)[O-],inactive
16,CCC(=O)OC1(c2ccccc2)CCN(C)CC1,inactive
17,CCCCOC(=O)c1ccccc1C(=O)OCCCC,inactive
18,CC(Cl)(Cl)C(=O)O,inactive
19,Nc1ncc([N+](=O)[O-])s1,inactive
20,O=C(O)C1C2CCC(O2)C1C(=O)O (stereo not given),inactive
